High-throughput results (PubChem BioAssay)
LASV entry inh – qHTS for Inhibitors of binding or entry into cells for Lassa Virus; Lassa virus pseudotype entry inhibition, cell reporter; Potency, µM (titrated, usually from 37.9 µM), without a hit: at the highest dose activity change, negative = inhibition, actives largely listed as inhibitors; 1.2% of 300,000 active; calls by dose curve; tested in HEK293 cells; further: potency means the concentration at half of the fitted maximal effect; nearly all actives have a fitted effect of over 50% in size
FMDV inh – High Throughput Screening for Foot and Mouth Disease Virus Antivirals; FMDV antiviral cell-based qHTS; Potency, µM (series often up to 57.9 µM), for the others: at the highest dose activity change, negative = inhibition, hits mostly inhibitors; 1.2% of 410,000 active; calls by dose curve; tested in HEK293T cells; further: read-out not given here; potency means the concentration at half of the fitted maximal effect; nearly all actives have a fitted effect of over 45% in size
MARV entry inh – qHTS for inhibitors of binding or entry into cells for Marburg Virus. Marburg virus pseudotyped entry inhibition, cell reporter. Potency, µM (titrated, usually from 37.8 µM), without a hit: top-dose activity change, negative = inhibition, actives largely listed as inhibitors. 1.8% of 300,000 active; calls by dose curve; tested in HEK293 cells; further: potency means the concentration at half of the fitted maximal effect
HCV inhibitor – qHTS Assay for Inhibitors of Hepatitis C Virus (HCV) | Huh7.5.1 HCVcc-Cre infection, luciferase reporter, 44 h | Potency, µM (series often up to 41.8 µM), inactives show at the top dose activity change, negative = inhibition, actives largely listed as inhibitors | 3.4% of 340,000 active; active means well fitted inhibition curve with a large enough effect; inconclusive means small, poorly fitted or top-dose-only effect, or another doubt; inactive means no such curve, though single readings can be large or run the other way; further: potency means the concentration at half of the fitted maximal effect
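Antiviral activity was scored by luciferase reporter output from cells infected with HCVcc-Cre (~0.5 moi) in presence of compound, 44 h infection period, cells seeded 1,000/well 4 h prior.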
HCMV inh – qHTS Assay for inhibitors of the human cytomegalovirus (HCMV) | 4.5% of 410,000 active | activity change, negative = inhibition, % at 57.5 µM | HFF cells, HCMV-luciferase reporter, 72 h; hits give low values; in the data active means activity change below about -60%; inconclusive means no clear call, values can overlap the other calls; inactive means above about -39%
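Inhibition of viral replication was scored as loss of reporter luminescence in HFFs infected with HCMV-luciferase (MOI 1 PFU/cell) for 72 h; compounds tested at 2 doses, normalized to buffer and Salinomycin controls.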
* hit, by the source's call; [ ] = dose if it differs, or a comment. This is a sample that favours compounds with a hit; in the whole collection about 7.9% have one here. On the % scale 0 is the no-effect control and ±100 the full control effect.

For Cc1cccc(Cn2c(=O)n(Cc3ccccc3)c(=O)c3sc4ccccc4c32)c1 the results were LASV entry inh -12%[46.1 µM], FMDV inh 0%, MARV entry inh -4%[46.1 µM] and HCMV inh -36.
For COc1cccc([C@@H]2Oc3ccc(OC)cc3[C@H](O)[C@H]2O)c1 the results were MARV entry inh -7%[14.2 µM].
`Cc1cc2c(cc1C)NC(CC(=O)Nc1cccc(C)c1C)C(=O)N2` (stereo not given) gave LASV entry inh -4%[46.1 µM], FMDV inh -7% and HCMV inh -13.
Screening COc1ccc(Cl)cc1C(=O)O/N=C(\N)c1ccncc1 returned LASV entry inh -4%, FMDV inh 10%, MARV entry inh 5%, HCV inhibitor 22µM* and HCMV inh 40.
O=C(CN1C(=O)COc2ccc(S(=O)(=O)N3CCOCC3)cc21)NCc1ccc(Cl)cc1 was read as LASV entry inh 15%[46.1 µM], FMDV inh -1% and HCMV inh -1.
Cc1ccc(Cn2c(CN3CCC(C(=O)NCc4ccccc4C)CC3)cc3ccccc32)cc1 was read as LASV entry inh 10%[46.1 µM], FMDV inh -8% and HCMV inh 19.
C#CCn1cc(/C=N/Nc2nc3ccccc3[nH]2)c2ccccc21 was read as LASV entry inh inconclusive, FMDV inh -16%, MARV entry inh inconclusive, HCV inhibitor inconclusive and HCMV inh -69*.
Screening Cn1nnnc1SCCNS(=O)(=O)c1ccccc1 returned LASV entry inh 12%, FMDV inh 5%, MARV entry inh -14%, HCV inhibitor -3% and HCMV inh 7.
Screening COc1ccc(NC(=O)NCCCN2CCC(Cc3ccccc3)CC2)cc1 returned FMDV inh 0%, HCV inhibitor inconclusive and HCMV inh -26.
O=C1/C(=C/c2ccc([N+](=O)[O-])cc2)C=C(c2ccccc2)N1c1ccccc1 was read as LASV entry inh 3%, MARV entry inh 2%, HCV inhibitor 3% and HCMV inh -21.
Screening CCOc1ccc2[nH]c3c(N4CCN(C(=O)c5ccco5)CC4)ncnc3c2c1 returned LASV entry inh inconclusive, FMDV inh -20%, MARV entry inh inconclusive, HCV inhibitor -25% and HCMV inh -31.
For CCOc1ccc(NS(=O)(=O)c2ccc(C(=O)N(C)Cc3cccc(OC)c3OC)cc2)cc1 the results were LASV entry inh inconclusive, FMDV inh -20%, MARV entry inh inconclusive, HCV inhibitor 13µM* and HCMV inh -31.
Screening COCCn1c(C)cc(C2=NNC(=NC3CC3)SC2)c1C returned LASV entry inh 0.32µM*, FMDV inh 1.3µM*, MARV entry inh 0.32µM*, HCV inhibitor inconclusive and HCMV inh -96*.
For Cc1cc(C)c(S(=O)(=O)N2CCN(C(=O)c3c(C)nn(-c4ccccc4)c3Cl)CC2)c(C)c1 the results were LASV entry inh inconclusive, FMDV inh 25µM*, MARV entry inh 14µM*, HCV inhibitor inconclusive and HCMV inh -72*.
`CC(CCC(=O)OC[C@H]1O[C@H](C#Cc2ccccc2)C=C[C@H]1Oc1ccc(C)cc1)=NOC[C@@H](O)[C@H]1O[C@@H]2OC(C)(C)O[C@H]2[C@@H]1O` gave LASV entry inh 1%[14.3 µM] and MARV entry inh -2%[14.2 µM].
CC(=O)c1ccc(NC(=O)Cn2cc3c(n2)CCCC3)cc1 was read as LASV entry inh 4%[46.1 µM], FMDV inh 8%, MARV entry inh 3%[46.1 µM] and HCMV inh -5.
COC(=O)COc1ccc(-c2nnc(Nc3ccc(O)cc3)c3ccccc23)cc1 was read as LASV entry inh 19%[46.1 µM], FMDV inh inconclusive, MARV entry inh -5%[46.1 µM] and HCMV inh -107*.
Screening CCOc1ccc(CNC(=O)Cn2c(=O)c3cccn3c3cccnc32)cc1 returned LASV entry inh 19%[46.1 µM], FMDV inh -2% and HCMV inh -24.
CSc1ccccc1OCc1cc(C(=O)N2CCc3[nH]cnc3C2c2ccccn2)no1 (stereo not given) was read as LASV entry inh 2%, FMDV inh -20%, MARV entry inh inconclusive, HCV inhibitor -17% and HCMV inh -60*.
`O=C(CSc1nc2cc(Cl)ccc2s1)NCC1CCCO1` (stereo not given) gave LASV entry inh 17%, FMDV inh -26%, MARV entry inh inconclusive, HCV inhibitor 1% and HCMV inh -17.
Screening CCN(CC)CCNC(=O)c1c(C)n(-c2ccccc2)c2cc(Br)c(OC)cc12 returned LASV entry inh 7.3µM*, FMDV inh -20%, MARV entry inh inconclusive, HCV inhibitor inconclusive and HCMV inh -11.
COc1ccc2nc(NC(=O)c3nc(S(=O)(=O)Cc4ccc(C)cc4)ncc3Cl)sc2c1 was read as LASV entry inh inconclusive, FMDV inh -9%, MARV entry inh inconclusive and HCMV inh -100*.
COC(=O)c1c(-c2ccc(Cl)cc2)noc1N1CCN(c2cccc(C(F)(F)F)c2)CC1 was read as LASV entry inh -19%[46.1 µM], FMDV inh inconclusive and HCMV inh 11.
Screening N/C(=N\OC(=O)N1CCOCC1)c1ccccc1 returned LASV entry inh 12µM*, MARV entry inh inconclusive, HCV inhibitor -19% and HCMV inh inconclusive.
For Cc1ccc2ncc(C(=O)c3ccc(C)c(C)c3)c(S(=O)(=O)c3ccc(F)cc3)c2c1 the results were FMDV inh -16%, MARV entry inh inconclusive and HCMV inh -74*.
For O=C(Nc1cccc(OC(F)(F)F)c1)c1cnc(N2CCN(Cc3cccc(C(F)(F)F)c3)C2=O)o1 the results were HCMV inh -10.
Screening CCN1CCN(CCNC(=O)c2ccc(/C=C3/Sc4ccccc4N(Cc4ccccc4C)C3=O)cc2)CC1 returned FMDV inh 1%, HCV inhibitor 6.3µM* and HCMV inh -63*.
`COc1ccc(S(=O)(=O)NCCc2sc(-c3cccnc3)nc2C)c(F)c1` gave LASV entry inh -22%[46.1 µM], FMDV inh 11% and HCMV inh -5.
C#CCN1C(=O)[C@@H](C)[C@@](C#N)(C(=O)OC)[C@H]1c1ccc(OC)cc1 was read as HCMV inh 1.
For C/C(N)=C(/C#N)C(=O)CSc1nnc(-c2ccccc2Br)o1 the results were LASV entry inh inconclusive, FMDV inh -18%, MARV entry inh 6.3µM*, HCV inhibitor -2% and HCMV inh 46.
